Reference: PubChem BioAssay AID1159580 (chemical genetic matrix, 2015)
About 2,000 (36%) of roughly 5,500 compounds were called active. Not shown: some 18% with an inconclusive outcome. No stated cut-off is given here; in the data, active means normalized growth mostly below about 0.91 (no sharp cut-off); inconclusive means no clear call, values can overlap the other calls; inactive means mostly above about 0.92. The list shows a part of the results.

Test: chemical genetic growth profiling, strain panel (AID 1159580);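 further: tested at 20 µM; growth read once vehicle control cultures reached saturation at 30 °C; 1 = growth at the plate median or of vehicle wells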
Conditions: growth OD

Measured: normalized growth

O=C1C[C@@H](c2ccc(O)cc2)Oc2cc(O)cc(O)c21
inactive: S. cerevisiae deletion strains, locus YJR075W, strain HOC1, stronger effect = lower value 1.02 | S. cerevisiae deletion strains, locus YKL009W, strain mrt4, stronger effect = lower value 1 | S. cerevisiae deletion strains, locus YKL068W, stronger effect = lower value 0.998 | S. cerevisiae deletion strains, locus YKL085W, strain MDH1 (second series), stronger effect = lower value 1 | S. cerevisiae deletion strains, locus YKL085W, strain MDH1, stronger effect = lower value 1 | S. cerevisiae deletion strains, locus YKL160W, strain elf1, stronger effect = lower value 0.985 | S. cerevisiae deletion strains, locus YKL190W, strain CNB1, stronger effect = lower value 1.01 | S. cerevisiae deletion strains, locus YKR001C, strain vps1, stronger effect = lower value 0.999 | S. cerevisiae deletion strains, locus YKR026C, strain gcn3, stronger effect = lower value 0.962 | S. cerevisiae deletion strains, locus YKR091W, strain srl3, stronger effect = lower value 0.973 | S. cerevisiae deletion strains, locus YLL001W, strain dnm1, stronger effect = lower value 0.944 | S. cerevisiae deletion strains, locus YLL026W, stronger effect = lower value 0.967 | S. cerevisiae deletion strains, locus YLL041C, strain sdh2, stronger effect = lower value 0.977 | S. cerevisiae deletion strains, locus YLR027C, strain aat2, stronger effect = lower value 0.982 | S. cerevisiae deletion strains, locus YLR039C, strain RIC1, stronger effect = lower value 1 | S. cerevisiae deletion strains, locus YLR058C, strain SHM2, stronger effect = lower value 1.01 | S. cerevisiae deletion strains, locus YLR102C, strain apc9, stronger effect = lower value 1.02 | S. cerevisiae deletion strains, locus YLR113W, strain HOG1, stronger effect = lower value 0.967 | S. cerevisiae deletion strains, locus YLR221C, strain rsa3, stronger effect = lower value 0.975 | S. cerevisiae deletion strains, locus YLR258W, strain gsy2, stronger effect = lower value 0.968 | S. cerevisiae deletion strains, locus YLR262C, strain YPT6 (second series), stronger effect = lower value 0.962 | S. cerevisiae deletion strains, locus YLR262C, strain YPT6, stronger effect = lower value 0.992 | S. cerevisiae deletion strains, locus YLR268W, strain sec22, stronger effect = lower value 1.01 | S. cerevisiae deletion strains, locus YLR320W, strain mms22, stronger effect = lower value 0.959 | S. cerevisiae deletion strains, locus YLR330W, strain CHS5, stronger effect = lower value 1.02 | S. cerevisiae deletion strains, locus YLR342W, strain FKS1 (second series), stronger effect = lower value 0.989 | S. cerevisiae deletion strains, locus YLR342W, strain FKS1, stronger effect = lower value 0.963 | S. cerevisiae deletion strains, locus YLR357W, strain rsc2, stronger effect = lower value 0.935 | S. cerevisiae deletion strains, locus YLR370C, strain arc18, stronger effect = lower value 0.957 | S. cerevisiae deletion strains, locus YLR371W, strain rom2, stronger effect = lower value 1.03 | S. cerevisiae deletion strains, locus YLR384C, strain iki3, stronger effect = lower value 0.959 | S. cerevisiae deletion strains, locus YLR418C, strain cdc73, stronger effect = lower value 1.03 | S. cerevisiae deletion strains, locus YML016C, strain PPZ1, stronger effect = lower value 1.01 | S. cerevisiae deletion strains, locus YML032C, strain rad52, stronger effect = lower value 1.01 | S. cerevisiae deletion strains, locus YML120C, strain ndi1, stronger effect = lower value 0.957 | S. cerevisiae deletion strains, locus YML124C, strain tub3, stronger effect = lower value 1.02 | S. cerevisiae deletion strains, locus YMR058W, strain fet3, stronger effect = lower value 0.955 | S. cerevisiae deletion strains, locus YMR078C, strain ctf18, stronger effect = lower value 1.02 | S. cerevisiae deletion strains, locus YMR125W, strain sto1, stronger effect = lower value 0.938 | S. cerevisiae deletion strains, locus YMR129W, stronger effect = lower value 0.966 | S. cerevisiae deletion strains, locus YMR205C, strain PFK2, stronger effect = lower value 0.942 | S. cerevisiae deletion strains, locus YMR223W, strain ubp8, stronger effect = lower value 1.01 | S. cerevisiae deletion strains, locus YMR231W, strain pep5, stronger effect = lower value 0.976 | S. cerevisiae deletion strains, locus YMR263W, strain SAP30, stronger effect = lower value 1.01 | S. cerevisiae deletion strains, locus YMR307W, strain GAS1, stronger effect = lower value 0.994 | S. cerevisiae deletion strains, locus YNL067W, strain RPL9B, stronger effect = lower value 1.01 | S. cerevisiae deletion strains, locus YNL071W, strain lat1, stronger effect = lower value 0.967 | S. cerevisiae deletion strains, locus YNL128W, strain TEP1, stronger effect = lower value 1.02 | S. cerevisiae deletion strains, locus YNL153C, strain GIM3, stronger effect = lower value 1.01 | S. cerevisiae deletion strains, locus YNL183C, strain NPR1, stronger effect = lower value 0.936 | S. cerevisiae deletion strains, locus YNL209W, strain ssb2, stronger effect = lower value 0.966 | S. cerevisiae deletion strains, locus YNL233W, strain BNI4, stronger effect = lower value 0.999 | S. cerevisiae deletion strains, locus YNL248C, strain rpa49, stronger effect = lower value 0.969 | S. cerevisiae deletion strains, locus YNL250W, strain rad50, stronger effect = lower value 1.01 | S. cerevisiae deletion strains, locus YNL271C, strain bni1, stronger effect = lower value 1.01 | S. cerevisiae deletion strains, locus YNL298W, strain CLA4, stronger effect = lower value 1.03 | S. cerevisiae deletion strains, locus YNL307C, strain MCK1, stronger effect = lower value 1.01 | S. cerevisiae deletion strains, locus YNL322C, strain KRE1 (second series), stronger effect = lower value 0.982 | S. cerevisiae deletion strains, locus YNL322C, strain KRE1, stronger effect = lower value 1.01 | S. cerevisiae deletion strains, locus YNR049C, strain mso1, stronger effect = lower value 0.959 | S. cerevisiae deletion strains, locus YNR052C, strain pop2, stronger effect = lower value 1.01 | S. cerevisiae deletion strains, locus YOL006C, strain TOP1, stronger effect = lower value 0.997 | S. cerevisiae deletion strains, locus YOL012C, strain htz1 0.851 | S. cerevisiae deletion strains, locus YOL147C, strain pex11, stronger effect = lower value 1.02 | S. cerevisiae deletion strains, locus YOR001W, strain rrp6, stronger effect = lower value 0.983 | S. cerevisiae deletion strains, locus YOR061W, strain CKA2, stronger effect = lower value 1.02 | S. cerevisiae deletion strains, locus YOR069W, strain VPS5, stronger effect = lower value 1.01 | S. cerevisiae deletion strains, locus YOR070C, strain gyp1, stronger effect = lower value 0.964 | S. cerevisiae deletion strains, locus YOR080W, strain dia2, stronger effect = lower value 0.976 | S. cerevisiae deletion strains, locus YOR083W, strain WHI5, stronger effect = lower value 0.996 | S. cerevisiae deletion strains, locus YOR106W, strain vam3, stronger effect = lower value 0.963 | S. cerevisiae deletion strains, locus YOR136W, strain idh2, stronger effect = lower value 1.02 | S. cerevisiae deletion strains, locus YOR144C, strain elg1, stronger effect = lower value 1.01 | S. cerevisiae deletion strains, locus YOR184W, strain ser1, stronger effect = lower value 1 | S. cerevisiae deletion strains, locus YOR231W, strain MKK1, stronger effect = lower value 0.95 | S. cerevisiae deletion strains, locus YOR265W, strain rbl2, stronger effect = lower value 0.969 | S. cerevisiae deletion strains, locus YOR270C, strain vph1, stronger effect = lower value 0.902 | S. cerevisiae deletion strains, locus YOR290C, strain snf2, stronger effect = lower value 0.923 | S. cerevisiae deletion strains, locus YOR316C, strain cot1, stronger effect = lower value 1.01 | S. cerevisiae deletion strains, locus YPL051W, strain arl3, stronger effect = lower value 0.984 | S. cerevisiae deletion strains, locus YPL055C, strain LGE1, stronger effect = lower value 1.02 | S. cerevisiae deletion strains, locus YPL078C, strain atp4, stronger effect = lower value 0.971 | S. cerevisiae deletion strains, locus YPL106C, strain sse1, stronger effect = lower value 0.957 | S. cerevisiae deletion strains, locus YPL240C, strain hsp82, stronger effect = lower value 0.978 | S. cerevisiae deletion strains, locus YPL241C, strain CIN2, stronger effect = lower value 1 | S. cerevisiae deletion strains, locus YPL256C, strain CLN2, stronger effect = lower value 0.921 | S. cerevisiae deletion strains, locus YPR119W, strain clb2, stronger effect = lower value 1.01 | S. cerevisiae deletion strains, locus YPR141C, strain kar3, stronger effect = lower value 1.01 | S. cerevisiae deletion strains, locus YPR163C, strain tif3, stronger effect = lower value 1 | S. cerevisiae deletion strains, locus YPR167C, strain met16, stronger effect = lower value 1.01 | S. cerevisiae deletion strains, strain wtn01, stronger effect = lower value 1.02 | S. cerevisiae strains, strain wild type, stronger effect = lower value 1.01
